# According to PubChem BioAssay (NCATS):
# “And” between values parts separate entries of the source, which are not always exact repeats. Equal entries are not always repeated. Results filed as inconclusive are left out. A call without a number means that no potency is given here. The source made the active and inactive calls. Unless noted, calls come from the whole dose curve; as a rule, active = well fitted curve in the direction sought with a large enough effect; inconclusive = small, poorly fitted or top-dose-only effect, or another doubt; inactive = no such curve, though single readings can be large; an effect the other way counts as inactive or inconclusive.
# Key:
# [1] = qHTS Assay for Lipid Storage Modulators (AID 1519; calls by dose curve); settings: Drosophila S3 cells, BODIPY lipid droplet/cell ratio, laser cytometry, cells loaded with oleic acid
# In short: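 Cells seeded at 5,000 per well were treated with compounds over a concentration series and loaded with oleic acid (400 uM, as added). Lipid droplet fluorescence (488 nm excitation, 500-530 nm channel) was read by laser-scanning cytometry and normalized to 20 uM Triacsin C.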
# [2] = Cell Viability - LYMP2-002 (AID 977); settings: LYMP2-002 lymphoblastoid cell viability, qHTS; series mostly up to 92.2 µM;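 note: compound exposure lasted 24 h at 37 °C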
# In short: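 Human lymphoblastoid LYMP2-002 cells, 2500 per well, exposed to compounds for 24 h at 37 C in complete medium; viability read as intracellular ATP by CellTiter-Glo luminescence, AC50 from Hill fits.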
# [3] = Cell Viability - LYMP2-006 (AID 978); settings: LYMP2-006 lymphoblastoid cell viability, qHTS; series mostly up to 92.2 µM; note: nearly all actives have a fitted effect of over 60% in size
# In short: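 Concentration-dependent loss of intracellular ATP in a human lymphoblastoid line after 24 hr treatment at 37 C was measured by CellTiter-Glo luminescence, with AC50 values obtained from standard Hill-equation modelling.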
# [4] = Cell Viability - LYMP2-007 (AID 979); settings: LYMP2-007 lymphoblastoid cell viability; series mostly up to 92.2 µM;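 note: cells exposed to compound for 24 h before reading; nearly all actives have a fitted effect of over 60% in size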
# In short: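 Human lymphoblastoid cells (2500/well) were plated in complete medium, incubated 5 hr at 37 C, then exposed to compounds for 24 hr at 37 C. Intracellular ATP was read by CellTiter-Glo luminescence after 30 min at room temperature; AC50 from Hill fits.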
# [5] = Cell Viability - LYMP2-008 (AID 980); settings: LYMP2-008 lymphoblastoid cell viability, qHTS; series mostly up to 92.2 µM; note: nearly all actives have a fitted effect of over 60% in size
# In short: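 Human lymphoblastoid cells (2500/well) were plated, held 5 hr at 37 C, then exposed to compounds for 24 hr at 37 C in complete medium. Intracellular ATP was read by CellTiter-Glo luminescence; AC50 from Hill-fitted concentration-response.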
# [6] = Cell Viability - LYMP2-010 (AID 981); settings: LYMP2-010 lymphoblastoid cell viability, qHTS; series mostly up to 92.2 µM; note: nearly all actives have a fitted effect of over 55% in size
# In short: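 Human lymphoblastoid LYMP2-010 cells (2500/well) were preincubated 5 hr at 37 C, then exposed to compounds for 24 hr at 37 C in complete medium. Intracellular ATP was measured by CellTiter-Glo luminescence after 30 min at room temperature; AC50 from Hill-fitted concentration-response.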
# [7] = Cell Viability - LYMP2-012 (AID 982); settings: LYMP2-012 lymphoblastoid cell viability qHTS; series mostly up to 92.2 µM;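 note: cellular ATP by luciferase luminescence where a drop means cytotoxicity; cells exposed to compound for one day before reading; nearly all actives have a fitted effect of over 55% in size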
# [8] = Cell Viability - LYMP2-014 (AID 983); settings: LYMP2-014 lymphoblastoid cells, viability qHTS; series mostly up to 92.2 µM; note: nearly all actives have a fitted effect of over 50% in size
# In short: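 Human lymphoblastoid cells (2500/well) were pre-incubated 5 hr at 37 C, then exposed to compounds in complete medium for 24 hr at 37 C. Intracellular ATP was read by CellTiter-Glo luminescence after 30 min at room temperature; AC50 from Hill fits.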
# [9] = Cell Viability - LYMP2-016 (AID 984); settings: LYMP2-016 lymphoblastoid cell viability, qHTS; series mostly up to 92.2 µM; note: nearly all actives have a fitted effect of over 55% in size
# In short: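 Acute toxicity in a Coriell human lymphoblastoid line is scored as loss of intracellular ATP over 24 h of treatment in complete medium. CellTiter-Glo signal is fitted across concentrations with the Hill equation to give AC50.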
# [10] = Cell Viability - LYMP2-018 (AID 985); settings: LYMP2-018 lymphoblastoid cells, viability (qHTS); series mostly up to 92.2 µM;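 note: compound exposure lasted 24 hr at 37 °C; nearly all actives have a fitted effect of over 50% in size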
# In short: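 Human lymphoblastoid cells (2500/well) were pre-incubated 5 hr at 37 C, then exposed to compounds for 24 hr at 37 C in complete medium. Viability was read as intracellular ATP by CellTiter-Glo luminescence; AC50 values came from Hill-equation fits.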
# [11] = Cell Viability - LYMP2-020 (AID 986); settings: series mostly up to 92.2 µM; note: nearly all actives have a fitted effect of over 55% in size
# In short: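 Human lymphoblastoid cells, 2500/well, were pre-incubated 5 hr at 37 C, then exposed to compounds for 24 hr at 37 C in complete medium. Intracellular ATP was read by CellTiter-Glo luminescence, and AC50 was derived by Hill fitting of concentration-response data.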
# [12] = Cell Viability - LYMP2-022 (AID 987); settings: LYMP2-022 lymphoblastoid cell viability; series mostly up to 92.2 µM; note: nearly all actives have a fitted effect of over 55% in size
# In short: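 Human lymphoblastoid cells, 2500/well, preincubated 5 hr at 37 C, then exposed to compounds over a concentration range for 24 hr at 37 C in complete medium. Viability read as intracellular ATP by CellTiter-Glo luminescence after 30 min at room temperature; AC50 from Hill fits.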
# [13] = Cell Viability - LYMP2-024 (AID 988); settings: LYMP2-024 lymphoblastoid cell viability; series mostly up to 92.2 µM; note: nearly all actives have a fitted effect of over 60% in size
# In short: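 Human lymphoblastoid cells (2500/well) in complete medium were preincubated 5 hr at 37 C, then exposed to compounds for 24 hr at 37 C. Intracellular ATP was read by CellTiter-Glo luminescence; AC50 from Hill-equation fits of concentration-response data.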
# [14] = Cell Viability - LYMP2-026 (AID 989); settings: LYMP2-026 lymphoblastoid cell viability, qHTS; series mostly up to 92.2 µM; note: nearly all actives have a fitted effect of over 50% in size
# In short: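 Human lymphoblastoid cells (2500/well) in complete medium were preincubated 5 hr at 37 C, then exposed to compounds for 24 hr at 37 C. Cellular ATP was read by CellTiter-Glo luminescence; AC50 from Hill-equation fits of concentration-response data.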
# [15] = Cell Viability - LYMP1-002 - Assay at 24 hr (AID 993); settings: LYMP1-002 lymphoblastoid cells viability; series mostly up to 92.2 µM
# In short: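 Human lymphoblastoid LYMP1-002 cells, 2500/well in complete medium, were treated with compounds for 24 h at 37 C; intracellular ATP was read by CellTiter-Glo luminescence. AC50 values came from Hill-equation fits of qHTS concentration-response data.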
# [16] = Cell Viability - LYMP1-002 - Assay at 40 hr (AID 994); settings: LYMP1-002 lymphoblastoid cell viability; series mostly up to 92.2 µM; note: nearly all actives have a fitted effect of over 60% in size
# In short: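 Human lymphoblastoid cells, 2500/well in complete medium, were preincubated 5 hr at 37 C, then exposed to compounds for 40 hr at 37 C. Intracellular ATP was read by CellTiter-Glo luminescence after 30 min at room temperature; AC50 from Hill-equation fits.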
# [17] = target: Alpha-galactosidase A (Homo sapiens) (UniProt P06280); assay: Counterscreen for Glucocerebrosidase Inhibitors: qHTS Assay for Human alpha-Galactosidase at pH 4.5 (AID 992); settings: purified enzyme, fluorogenic substrate; series mostly up to 76.9 µM
# In short: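 Quantitative HTS: compounds tested from 0.7 nM up to 77 uM against 2 nM enzyme with 80 uM 4-MU alpha-D-galactopyranoside. The 20 min room-temperature reaction is stopped with 1M NaOH/1M glycine, pH 10.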
# [18] = target: alpha-glucosidase (Oryza sativa, rice) (UniProt Q653V4); assay: Counterscreen for Glucocerebrosidase Inhibitors: qHTS Assay for Rice alpha-Glucosidase at pH 5.0 (AID 997); settings: rice alpha-glucosidase enzyme activity; series mostly up to 76.9 µM
# In short: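 Rice alpha-glucosidase (4 nM final) with 400 uM 4-methylumbelliferyl-alpha-D-glucopyranoside in citrate buffer pH 5.0, 20 min at room temperature, stopped at pH 10; fluorescence 365/440 nm, compounds 0.7 nM–77 uM, AC50 from Hill fits.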
# [19] = target: DNA repair nuclease/redox regulator APEX1 (Homo sapiens) (UniProt P27695); assay: qHTS Validation Assay for Inhibitors of the Human Apurinic/apyrimidinic Endonuclease 1 (APE1) (AID 1705; note: potency is the fitted concentration of half-maximal effect); settings: purified APE1 endonuclease activity, fluorescence, titration; series mostly up to 57.1 µM
# In short: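 Endonuclease activity of human APE1 is followed as dequenching when the enzyme incises a tetrahydrofuran abasic site in a short duplex labelled 5'-TAMRA/3'-BHQ-2 (50 nM final), after 15 min enzyme–compound preincubation at room temperature.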
# [20] = Counterscreen for APE1 Inhibitors: Fluorescent Dye Displacement Validation Assay (AID 1707); settings: fluorescent dye displacement from DNA; series mostly up to 57.1 µM
# In short: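 Compounds are scored by their ability to displace Thiazole Orange (250 nM) from a 50 nM TAMRA-tagged duplex bearing a tetrahydrofuran abasic site. Buffer is 50 mM Tris-HCl pH7.5, 50mM NaCl, 2 mM MgCl2, 0.01% Tween-20.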
# [21] = measured here: cell count channel max response
# [22] = measured here: lipid channel max response
# Chain of Alpha-galactosidase A (Homo sapiens) (P06280 whole entry, looked up): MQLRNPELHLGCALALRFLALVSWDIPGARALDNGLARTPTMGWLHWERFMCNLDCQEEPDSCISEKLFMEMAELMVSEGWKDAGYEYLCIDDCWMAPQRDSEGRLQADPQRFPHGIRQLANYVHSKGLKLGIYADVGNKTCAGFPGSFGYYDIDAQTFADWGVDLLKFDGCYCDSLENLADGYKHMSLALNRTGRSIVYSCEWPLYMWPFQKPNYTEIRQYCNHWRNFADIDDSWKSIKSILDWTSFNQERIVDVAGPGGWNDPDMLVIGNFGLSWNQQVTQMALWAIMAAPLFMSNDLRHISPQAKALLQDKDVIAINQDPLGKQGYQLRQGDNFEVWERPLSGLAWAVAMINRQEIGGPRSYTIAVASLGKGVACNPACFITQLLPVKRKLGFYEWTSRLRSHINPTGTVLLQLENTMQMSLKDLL
# Chain of DNA repair nuclease/redox regulator APEX1 (Homo sapiens) (P27695 whole entry, looked up): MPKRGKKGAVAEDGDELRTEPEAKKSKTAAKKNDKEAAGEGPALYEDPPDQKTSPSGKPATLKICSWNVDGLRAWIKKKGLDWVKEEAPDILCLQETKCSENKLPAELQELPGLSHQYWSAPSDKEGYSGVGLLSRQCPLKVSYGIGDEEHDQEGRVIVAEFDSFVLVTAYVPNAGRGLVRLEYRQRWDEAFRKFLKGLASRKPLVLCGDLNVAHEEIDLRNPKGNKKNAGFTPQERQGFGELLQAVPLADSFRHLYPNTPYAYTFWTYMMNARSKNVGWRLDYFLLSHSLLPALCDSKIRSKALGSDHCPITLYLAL
structure (smiles),measurement,setting,value
CCCCC(CC)CN1CN(CC(CC)CCCC)CC(C)(N)C1 (centres undefined),"activity change, negative = inhibition",[1]; at 57.5 µM (top of the series),3.27% (inactive)
same,max response,[1]; [21],28.9%
same,max response,[1]; [22],41.5%
COc1cc(N)c(Cl)cc1C(=O)NC1CCN(Cc2ccccc2)CC1,"activity change, negative = inhibition",[1]; at 25.7 µM (top of the series),0.953% (inactive)
same,"activity change, negative = inhibition",[1]; at 57.5 µM (top of the series),9.3% (inactive)
same,max response,[1]; [21],-2.73% and -2.52%
same,max response,[1]; [22],-0.303% and 10.6%
COc1ccc(C(=O)c2ccccc2)c(O)c1,outcome,[2],inactive
same,outcome,[3],inactive
same,outcome,[4],inactive
same,outcome,[5],inactive
same,outcome,[6],inactive
same,outcome,[7],inactive
same,outcome,[8],inactive
same,outcome,[9],inactive
same,Potency,[10],inactive
same,Potency,[11],inactive
same,outcome,[12],inactive
same,Potency,[13],inactive
same,outcome,[14],inactive
same,outcome,[15],inactive
same,Potency,[16],inactive
same,"activity change, negative = inhibition",[1]; at 25.7 µM (top of the series),-0.0822% (inactive)
same,"activity change, negative = inhibition",[1]; at 57.5 µM (top of the series),9.05% (inactive)
same,max response,[1]; [21],-14% and -2.88%
same,max response,[1]; [22],-14.1% and 8.45%
Nc1ccc(C(=O)NCC(=O)O)cc1,"activity change, negative = inhibition",[1]; at 25.7 µM (top of the series),-0.313% (inactive)
same,max response,[1]; [21],-0.767%
same,max response,[1]; [22],0.146%
Oc1ccc(Cl)cc1Cc1cc(Cl)ccc1O,outcome,[15],inactive
CC(C)(C)NC[C@H](O)COc1nsnc1N1CCOCC1,outcome,[17],inactive
same,outcome,[18],inactive
same,"activity change, negative = inhibition",[1]; at 25.7 µM (top of the series),-2.08% (inactive)
same,"activity change, negative = inhibition",[1]; at 57.5 µM (top of the series),1.69% (inactive)
same,max response,[1]; [21],10% and 1.77%
same,max response,[1]; [22],6.06% and 5.65%
NC(=O)c1ccccc1O,outcome,[2],inactive
same,outcome,[3],inactive
same,outcome,[4],inactive
same,outcome,[5],inactive
same,outcome,[6],inactive
same,outcome,[7],inactive
same,outcome,[8],inactive
same,outcome,[9],inactive
same,Potency,[10],inactive
same,Potency,[11],inactive
same,outcome,[12],inactive
same,Potency,[13],inactive
same,outcome,[14],inactive
same,outcome,[15],inactive
same,Potency,[16],inactive
same,"activity change, negative = inhibition",[1]; at 57.5 µM (top of the series),8.72% (inactive)
same,max response,[1]; [21],13.3%
same,max response,[1]; [22],29.8%
CN1CCC[C@@H]1CCO[C@](C)(c1ccccc1)c1ccc(Cl)cc1,outcome,[17],inactive
same,outcome,[18],inactive
same,"activity change, negative = inhibition",[1]; at 25.7 µM (top of the series),-6.95% (inactive)
same,max response,[1]; [21],-6.75%
same,max response,[1]; [22],-13.1%
CC(=O)OCC1=C(C(=O)O)N2C(=O)[C@@H](NC(=O)CSc3ccncc3)[C@H]2SC1,Potency,[19],8.91 µM (active)
same,outcome,[20],inactive
O=C1C(O)=C(O)C(=O)C(O)=C1O,"activity change, negative = inhibition",[1]; at 25.7 µM (top of the series),-0.531% (inactive)
same,"activity change, negative = inhibition",[1]; at 57.5 µM (top of the series),9.14% (inactive)
same,max response,[1]; [21],-3.62% and 13.5%
same,max response,[1]; [22],-3.42% and 27.1%
COc1ccc(C(Cl)=C(c2ccc(OC)cc2)c2ccc(OC)cc2)cc1,outcome,[2],inactive
same,outcome,[3],inactive
same,outcome,[4],inactive
same,outcome,[5],inactive
same,outcome,[6],inactive
same,outcome,[7],inactive
same,outcome,[8],inactive
same,outcome,[9],inactive
same,Potency,[10],inactive
same,Potency,[11],inactive
same,outcome,[12],inactive
same,Potency,[13],inactive
same,outcome,[15],inactive
same,Potency,[16],inactive
same,"activity change, negative = inhibition",[1]; at 25.7 µM (top of the series),1.46% (inactive)
same,max response,[1]; [21],-13.4%
same,max response,[1]; [22],-12.3%
CCN(CC)CCNC(=O)c1cc(Br)c(N)cc1OC,"activity change, negative = inhibition",[1]; at 25.7 µM (top of the series),-3.04% (inactive)
same,"activity change, negative = inhibition",[1]; at 57.5 µM (top of the series),5.14% (inactive)
same,max response,[1]; [21],-6.94% and 12.8%
same,max response,[1]; [22],-8.36% and 21.9%
CC(=O)Nc1ccc(S(=O)(=O)Nc2ccc([N+](=O)[O-])cc2)cc1,"activity change, negative = inhibition",[1]; at 57.5 µM (top of the series),7.58% (inactive)
same,max response,[1]; [21],4.05%
same,max response,[1]; [22],18.4%
C/C=C/c1ccc(O)c(OC)c1,outcome,[2],inactive
same,outcome,[3],inactive
same,outcome,[4],inactive
same,outcome,[5],inactive
same,outcome,[6],inactive
same,outcome,[7],inactive
same,outcome,[8],inactive
same,outcome,[9],inactive
same,Potency,[10],inactive
same,Potency,[11],inactive
same,outcome,[12],inactive
same,Potency,[13],inactive
same,outcome,[14],inactive
same,outcome,[15],inactive
same,Potency,[16],inactive
